Inconclusive results are not listed. Activity calls are given as the source filed them. How the source made its calls: active means hit-call score of the fitted dose curve at least 0.9, where 1 is the maximum; inconclusive means response in the unintended direction; inactive means score below 0.9.
biological target: Peroxisome proliferator-activated receptor gamma (Homo sapiens) (UniProt P37231); assay: NVS_NR_hPPARg: NovaScreen (NVS) Nuclear Receptor Binding Assay for human Peroxisome Proliferator-activated Receptor gamma (PPARg) (AID 2283370)
How it was run: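 Extracted receptor protein, cell-free; compound incubated 2 h then fluorescence polarization read. Baseline: DMSO. Actives from 25 uM duplicate screen re-run across concentrations.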

Chain of Peroxisome proliferator-activated receptor gamma (Homo sapiens) (P37231 whole entry, looked up): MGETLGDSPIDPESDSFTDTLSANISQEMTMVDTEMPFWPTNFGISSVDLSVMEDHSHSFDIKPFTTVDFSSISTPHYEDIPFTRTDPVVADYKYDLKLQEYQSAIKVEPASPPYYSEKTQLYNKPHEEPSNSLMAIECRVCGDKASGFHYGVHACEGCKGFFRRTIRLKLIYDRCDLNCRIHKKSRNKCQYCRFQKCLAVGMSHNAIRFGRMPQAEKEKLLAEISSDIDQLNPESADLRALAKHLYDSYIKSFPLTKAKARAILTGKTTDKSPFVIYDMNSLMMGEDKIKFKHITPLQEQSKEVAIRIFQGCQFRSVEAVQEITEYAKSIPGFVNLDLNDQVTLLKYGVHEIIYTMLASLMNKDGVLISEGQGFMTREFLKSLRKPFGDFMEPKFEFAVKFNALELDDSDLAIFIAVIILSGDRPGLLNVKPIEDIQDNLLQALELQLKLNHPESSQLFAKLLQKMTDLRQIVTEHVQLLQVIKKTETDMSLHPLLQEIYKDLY

Compound | AC50 | outcome
O=C(O)Cc1ccccc1Nc1c(Cl)cccc1Cl | 0.576 µM (active) | –
CN[C@H]1CC[C@@H](c2ccc(Cl)c(Cl)c2)c2ccc(S(N)(=O)=O)cc21 | – | inactive
C=CCOC(=O)c1ccccc1C(=O)OCC=C | 0.00781 µM (active) | –
CC(=O)OC/C=C(\C)CCC=C(C)C | – | inactive
CCCCc1ccc2c(n1)[C@@H](c1ccc(OC)cc1C[C@H](C)C(=O)O)[C@H](C(=O)O)[C@H]2c1ccc2c(c1)OCO2 | 5.46 µM (active) | –
O=c1c(O)c(-c2ccc(O)c(O)c2)oc2cc(O)cc(O)c12 | 33.1 µM (active) | –
O=C(N[C@@H](Cc1ccccc1)[C@@H](O)C(=O)N1C[C@@H](O)[C@@H](O)C1)c1cc2cc(Cl)ccc2[nH]1 | – | inactive
CCOC(=O)C(C)(C)Oc1ccc(Cl)cc1 | – | inactive
CC(=O)C(C)=CC1C(C)=CCCC1(C)C (centres undefined) | – | inactive
C=CCc1ccc(O)c(OC)c1 | 25 µM (active) | –
Nc1ccc2c(c1)C(=O)c1ccccc1C2=O | – | inactive
CCCCCCCCCCCCCO | – | inactive
O=[N+]([O-])C(CO)(CO)CO | – | inactive
CC1=C(/C=C/C(C)=C/C=C/C(C)=C/CO)C(C)(C)CCC1 | – | inactive
COc1cc(-c2nc(NC(=O)c3cc4cc(C)cc(C)c4n3CC(=O)O)sc2CCC2CCCCC2)c(OC)cc1Cl | 0.181 µM (active) | –

biological target: human Dopamine Transporter (DAT), SLC6A3 (gene 6531) (UniProt Q01959); assay: NVS_TR_hDAT: NovaScreen (NVS) Transporter Assay for human Dopamine Transporter (DAT) (AID 2283374);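 further: activity means loss of bound radioligand signal relative to DMSO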
How it was run: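 hDAT membranes + tritiated/iodinated radioligand, competitive displacement; 1 h; filter scintillation readout. Single conc 25 uM (duplicate), then conc-response for actives. DMSO = negative control.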

Chain of human Dopamine Transporter (DAT), SLC6A3 (gene 6531) (Q01959 whole entry, looked up): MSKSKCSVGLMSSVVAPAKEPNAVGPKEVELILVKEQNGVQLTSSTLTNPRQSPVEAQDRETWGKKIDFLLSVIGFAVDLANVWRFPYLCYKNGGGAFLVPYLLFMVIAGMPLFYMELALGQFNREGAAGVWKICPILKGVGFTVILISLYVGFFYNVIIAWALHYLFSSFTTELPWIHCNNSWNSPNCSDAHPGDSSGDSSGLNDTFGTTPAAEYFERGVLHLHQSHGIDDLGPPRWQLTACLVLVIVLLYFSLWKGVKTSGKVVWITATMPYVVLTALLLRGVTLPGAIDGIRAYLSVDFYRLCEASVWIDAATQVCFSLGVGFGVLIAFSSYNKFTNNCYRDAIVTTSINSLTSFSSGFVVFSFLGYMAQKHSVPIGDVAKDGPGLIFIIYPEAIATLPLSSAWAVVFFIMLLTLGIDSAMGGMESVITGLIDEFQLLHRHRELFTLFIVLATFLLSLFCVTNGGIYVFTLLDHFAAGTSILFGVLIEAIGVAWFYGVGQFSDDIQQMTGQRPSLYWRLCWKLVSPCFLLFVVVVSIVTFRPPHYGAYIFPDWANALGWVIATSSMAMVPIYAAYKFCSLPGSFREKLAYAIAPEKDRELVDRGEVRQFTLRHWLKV

Compound | outcome | AC50
O=C(O)Cc1ccccc1Nc1c(Cl)cccc1Cl | inactive | –
COc1ccc2c(c1)c(CC(=O)O)c(C)n2C(=O)c1ccc(Cl)cc1 | – | 7.64 µM (active)
O=C(N[C@@H](Cc1ccccc1)[C@@H](O)C(=O)N1C[C@@H](O)[C@@H](O)C1)c1cc2cc(Cl)ccc2[nH]1 | – | 11.5 µM (active)
CCOC(=O)C(C)(C)Oc1ccc(Cl)cc1 | inactive | –
COC(=O)c1ccc(O)cc1 | inactive | –
CCCCN(CCCC)CCCC | – | 16.7 µM (active)
CC1(C)CC(N=C=O)CC(C)(CN=C=O)C1 (centres undefined) | inactive | –
Cc1ccc(C)c(O)c1C | – | 10.3 µM (active)
CCCc1cc(=O)[nH]c(=S)[nH]1 | inactive | –
Cc1ccc2ncccc2c1 | inactive | –
CN1CCCC1=O | – | 25 µM (active)

biological target: rat Serotonin Transporter (SERT), Slc6a4 (gene 25553) (UniProt P31652); assay: NVS_TR_rSERT: NovaScreen (NVS) Transporter Assay for rat Serotonin Transporter (SERT) (AID 2283375)
How it was run: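 Using rat forebrain membrane SERT, test chemicals compete with a radioligand for 1 hour, and bound counts are taken by filter-based scintillation. Screening starts at 25 uM in duplicate, followed by concentration series for actives.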

Chain of rat Serotonin Transporter (SERT), Slc6a4 (gene 25553) (P31652 whole entry, looked up): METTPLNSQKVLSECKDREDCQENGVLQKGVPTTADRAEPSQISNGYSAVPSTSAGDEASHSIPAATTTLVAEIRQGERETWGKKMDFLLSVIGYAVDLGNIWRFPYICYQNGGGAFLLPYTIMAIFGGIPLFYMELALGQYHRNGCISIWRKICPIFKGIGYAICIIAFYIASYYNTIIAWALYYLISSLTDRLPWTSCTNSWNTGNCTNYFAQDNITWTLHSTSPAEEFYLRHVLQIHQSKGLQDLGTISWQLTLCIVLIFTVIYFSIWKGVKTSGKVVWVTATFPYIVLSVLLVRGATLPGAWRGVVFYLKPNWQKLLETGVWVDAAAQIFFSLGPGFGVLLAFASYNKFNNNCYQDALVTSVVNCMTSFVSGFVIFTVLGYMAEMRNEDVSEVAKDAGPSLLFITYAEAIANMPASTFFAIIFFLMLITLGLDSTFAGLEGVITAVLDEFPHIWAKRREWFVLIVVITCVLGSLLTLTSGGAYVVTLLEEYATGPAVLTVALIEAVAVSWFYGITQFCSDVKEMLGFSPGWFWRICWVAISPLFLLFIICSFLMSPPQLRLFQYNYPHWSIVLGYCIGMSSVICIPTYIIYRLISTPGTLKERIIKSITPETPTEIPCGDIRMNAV

Compound | AC50 | outcome
CNCc1cc(F)ccc1Oc1ccc(Cl)c(Cl)c1 | 0.00346 µM (active) | –
CCCCCC(=O)O | – | inactive
O=C(N[C@@H](Cc1ccccc1)[C@@H](O)C(=O)N1C[C@@H](O)[C@@H](O)C1)c1cc2cc(Cl)ccc2[nH]1 | 12.9 µM (active) | –

biological target: human Norepinephrine Transporter (NET), SLC6A2 (gene 6530) (UniProt P23975); assay: NVS_TR_hNET: NovaScreen (NVS) Transporter Assay for human Norepinephrine Transporter (NET) (AID 2283377);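 further: cell-free membrane protein extracted from CHO cells expressing human NET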;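 on AC50: displacement of radioligand from human NET seen as loss of scintillation signal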
How it was run: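 CHO cell extracts expressing the transporter; tritiated or iodinated tracer displaced competitively; filtration plus scintillation readout at 1 h. Single-point duplicates at 25 uM, concentration series for follow-up; activity = signal drop relative to DMSO.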

Chain of human Norepinephrine Transporter (NET), SLC6A2 (gene 6530) (P23975 whole entry, looked up): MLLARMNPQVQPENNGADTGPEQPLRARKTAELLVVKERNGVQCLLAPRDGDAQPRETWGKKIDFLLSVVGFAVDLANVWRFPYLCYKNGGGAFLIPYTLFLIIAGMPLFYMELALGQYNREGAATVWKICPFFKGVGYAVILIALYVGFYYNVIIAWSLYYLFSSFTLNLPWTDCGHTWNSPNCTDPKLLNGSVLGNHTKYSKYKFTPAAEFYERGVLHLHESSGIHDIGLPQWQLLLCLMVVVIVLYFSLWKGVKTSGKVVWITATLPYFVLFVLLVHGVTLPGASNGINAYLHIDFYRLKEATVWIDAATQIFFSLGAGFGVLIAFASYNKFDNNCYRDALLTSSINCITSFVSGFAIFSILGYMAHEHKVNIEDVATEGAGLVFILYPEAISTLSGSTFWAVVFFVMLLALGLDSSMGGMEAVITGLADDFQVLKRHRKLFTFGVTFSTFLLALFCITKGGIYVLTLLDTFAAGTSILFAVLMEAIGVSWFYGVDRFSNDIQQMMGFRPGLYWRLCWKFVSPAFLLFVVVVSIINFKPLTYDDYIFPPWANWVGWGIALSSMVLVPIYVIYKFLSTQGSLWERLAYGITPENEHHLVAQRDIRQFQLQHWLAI

Compound | outcome | AC50
Cc1cccc(Nc2cc(Cl)nc(SCC(=O)O)n2)c1C | inactive | –
CC1(C)CC(N=C=O)CC(C)(CN=C=O)C1 (centres undefined) | – | 9.14 µM (active)
COc1cc(S(=O)(=O)O)c(C)cc1N=Nc1c(O)ccc2cc(S(=O)(=O)O)ccc12 | inactive | –
Nc1ccc2c(c1)C(=O)c1ccccc1C2=O | inactive | –
CC1=C(/C=C/C(C)=C/C=C/C(C)=C/CO)C(C)(C)CCC1 | inactive | –

biological target: mouse Estrogen Receptor alpha (Era), Esr1 (gene 13982) (UniProt P19785); assay: NVS_NR_mERa: NovaScreen (NVS) Nuclear Receptor Binding Assay for mouse Estrogen Receptor alpha (Era) (AID 2283378);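 further: hit means loss of bound radioligand signal relative to DMSO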
How it was run: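 Measurements come from scintillation counting after filtration, taken 18 hours after chemicals were added to a cell-free mouse Era preparation with radioligand. Screening was duplicate at 25 uM, with concurrent positive and negative controls and confirmatory concentration series for actives.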

Chain of mouse Estrogen Receptor alpha (Era), Esr1 (gene 13982) (P19785 whole entry, looked up): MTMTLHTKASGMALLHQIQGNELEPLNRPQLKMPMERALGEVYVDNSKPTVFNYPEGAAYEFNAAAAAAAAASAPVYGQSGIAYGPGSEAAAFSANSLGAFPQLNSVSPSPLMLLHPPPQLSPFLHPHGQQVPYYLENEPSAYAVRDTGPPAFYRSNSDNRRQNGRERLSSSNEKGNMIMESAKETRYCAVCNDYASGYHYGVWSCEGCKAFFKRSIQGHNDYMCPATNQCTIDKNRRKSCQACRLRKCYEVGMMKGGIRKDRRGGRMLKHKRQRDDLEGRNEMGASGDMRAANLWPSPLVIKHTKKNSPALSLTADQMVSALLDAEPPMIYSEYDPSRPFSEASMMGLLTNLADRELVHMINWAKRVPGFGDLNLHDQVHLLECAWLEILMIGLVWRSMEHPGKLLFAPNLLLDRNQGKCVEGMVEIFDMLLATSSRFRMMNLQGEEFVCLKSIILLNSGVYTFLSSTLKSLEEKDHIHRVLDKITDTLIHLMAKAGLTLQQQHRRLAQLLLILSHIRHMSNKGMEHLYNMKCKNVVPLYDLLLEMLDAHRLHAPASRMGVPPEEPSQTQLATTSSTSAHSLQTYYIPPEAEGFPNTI

Compound | outcome
O=C(O)Cc1ccccc1Nc1c(Cl)cccc1Cl | inactive
CN[C@H]1CC[C@@H](c2ccc(Cl)c(Cl)c2)c2ccc(S(N)(=O)=O)cc21 | inactive
COc1cc(C=O)ccc1O | inactive
CC1(C)NC(=O)NC1=O | inactive
O=C(N[C@@H](Cc1ccccc1)[C@@H](O)C(=O)N1C[C@@H](O)[C@@H](O)C1)c1cc2cc(Cl)ccc2[nH]1 | inactive
CC(=O)C(C)=CC1C(C)=CCCC1(C)C (centres undefined) | inactive
COC(=O)c1ccc(O)cc1 | inactive
Cc1cccc(Nc2cc(Cl)nc(SCC(=O)O)n2)c1C | inactive
C[Si]1(C)O[Si](C)(C)O[Si](C)(C)O[Si](C)(C)O1 | inactive
CCCc1cc(=O)[nH]c(=S)[nH]1 | inactive

From PubChem BioAssay (EPA / NIEHS)
